The results in this text go back to the supplement of paper PMC4237247.

The test system of this experiment is HeLa. Kind of experiment: percent cells in S phase; higher = more S arrest. The conditions noted are these: 10 µM; 20 h; hit class: G1-phase inhibitor. The protocol: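 HTS of 79,827 drug-like compounds at 10 uM. HeLa cells in 384-well plates were treated for 20 h, fixed, stained with Vybrant DyeCycle Green and scanned on an Acumen eX3 cytometer to give per-well cell cycle profiles (% cells in each phase). The plate Z' was 0.51. Only hits are listed: G1 hits >4 SD and S hits >5 SD from the mean.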
In the case of `C[C@@H]1O[C@@H](O[C@H]2C[C@@H](O)[C@]3(CO)[C@H]4[C@H](O)C[C@]5(C)[C@@H](C6=CC(=O)OC6)CC[C@]5(O)[C@@H]4CC[C@]3(O)C2)[C@H](O)[C@H](O)[C@H]1O`, the “percent cells in S phase” value was found to be 15%.

Regarding `O=[N+]([O-])c1ccc(NCCO)c2ncccc12`, the “percent cells in S phase” value was determined as 4.86%. On to `C/C(=C\c1ccc(Cl)cc1)[N+](=O)[O-]`, for which the “percent cells in S phase” value was found to be 4.01%.

As to `C[C@@]12C(=O)OC(=O)[C@]1(C)[C@H]1CC[C@@H]2O1`, the “percent cells in S phase” value worked out at 8.95%. For `CNC1CC2OC(C)(C1OC)n1c3ccccc3c3c4c(c5c6ccccc6n2c5c31)C(=O)NC4` (centres undefined) the value was 5.4%; for `C/C=C(/C)C(=O)O[C@H]1C(C)=C2[C@H]([C@@H]1OC(=O)CCCCCCC)[C@@](C)(OC(C)=O)C[C@H](OC(=O)CCC)[C@@]1(O)[C@H]2OC(=O)[C@@]1(C)O`, 7.22%; for `CC(C)(C)c1cc(C=C(C#N)C#N)cc(C(C)(C)C)c1O`, 8.81%. Next, `C[C@@H]1C[C@@H]([C@H](O)CC2CC(=O)NC(=O)C2)C(=O)[C@@H](C)C1` [Cycloheximide]: 6.83%; `CNc1ccc2oc(C[C@H]3O[C@@]4(CC[C@H]3C)O[C@H]([C@H](C)C(=O)c3ccc[nH]3)[C@H](C)C[C@H]4C)nc2c1C(=O)O`: 6.33%.
